Assay results published in PubChem BioAssay AID463173 (ICCB-Longwood Screening Facility, Harvard Medical School, 2010).
The whole screen tested about 52,000 compounds, of which about 4,300 (8.3%) were called active. Only a selection was taken, and actives are over-represented in it overall. A number with no mark means an inactive call. No stated cut-off is given here; in the data, active means survival mostly below about 52% (no sharp cut-off); inactive means mostly above about 56%.

The compounds below were run on DeltatarO mutant (assay: growth inhibition of S. aureus wild type versus tarO mutant, primary screen, teichoic acid synthesis inhibitors, RN4220, OD600 (AID 463173)). Details: OD600, 18 h, active compounds read low, screened at 18.75 µg/mL (by protocol).

Structure (SMILES)	survival
Cc1ccccc1Oc1nc2c(c(=O)n(C)c(=O)n2C)n1Cc1ccc(Br)cc1	143%
CCOc1ccc(CNCc2c(C(=O)O)c(C)n(Cc3ccc(F)cc3Cl)c2C)cc1	118%
Cc1ccc(-c2nc3ccccn3c2Nc2ccc3c(c2)OCO3)o1	34% (active)
CCCCOCc1cc(CN2CCN(c3cccc(Cl)c3)CC2)c(O)c2ncccc12	83%
COc1ccc(-n2c(=O)c3c4c(sc3n(CC(=O)N3CCCCC3C)c2=O)CCC4)c(OC)c1 (stereo not given)	87%
Cc1c(C(=O)Nc2ccc(Br)cc2F)oc2ccc(S(=O)(=O)N3CCC4(CC3)OCCO4)cc12	81%
CCC(CC)C(=O)Nc1nnc(SCc2cc(=O)c3ccccc3[nH]2)s1	115%
CCOC(=O)c1cnc2ccc(OC)cc2c1NCCc1ccc(OC)c(OC)c1	65%
O=C(O)CCn1c(=O)c2cccn2c2cccnc21	98%
CCCCOC(=O)c1cccc(NC(=O)/C=C/c2ccccc2Cl)c1	14% (active)
CCN(CC)S(=O)(=O)c1ccc(C(=O)NCCSc2c(-c3ccc(F)cc3)[nH]c3ccccc23)cc1	69%
Cc1ccc(CNC(=O)c2ccc(CSCc3cccc(C)c3)o2)cc1	93%
COc1ccc(-c2cc(C(=O)Oc3ccc(C)c(C)c3)c3ccccc3n2)cc1	40% (active)
O=C(Nc1ccc(F)cc1)C1CCN(c2nc3ccccc3n3cccc23)CC1	75%
Cc1cccc(N(C)S(=O)(=O)c2nnc(NC(=O)C(C)(C)C)s2)c1	99%
CCc1ccc(NC(=O)c2cc(-c3cccs3)on2)cc1	161%
O=C(/C=C/c1ccccc1)C1=C(O)C(=O)N(CCO)C1c1ccc2c(c1)OCO2 (stereo not given)	79%
CC1Cc2ccccc2N1C(=O)CSc1nnnn1Cc1ccccc1 (stereo not given)	91%
COc1ccc(Br)c2c1-c1nc(NC(=O)c3ccc(F)cc3)sc1C2	67%
COc1cccc(CNC(=O)CSc2ncc3c(n2)-c2cc(Cl)ccc2N(C)S3(=O)=O)c1	92%
CCOC(=O)c1cc(-c2ccc(C)cc2)n(CCC(=O)Nc2ccc(OC)c(OC)c2)c1C	52% (active)
COc1ccc(OC(=O)CSc2nnc(-c3ccc(F)cc3)o2)cc1	109%

Structure (SMILES)	survival
Cc1nc2c3ccccc3nc(NNC(=O)CCC(=O)O)n2n1	94%
O=C(Nc1nc2c(F)cccc2s1)c1ccc(S(=O)(=O)N2CCCc3ccccc32)cc1	102%
O=C(c1ccccc1)N(Cc1ccco1)Cc1cccs1	41% (active)
Cc1cc(C)cc(NC(=O)CSc2nc3nccnc3c(=O)n2CCc2c[nH]c3ccccc23)c1	38% (active)
Cc1cc(=O)n2nc(N3CCC(C(=O)NCc4ccccc4Cl)CC3)sc2n1	87%
COC(=O)c1ccc2nc(C)cc(Nc3ccc(O)cc3)c2c1	186%
COc1ccc(CCNC(=O)Cn2c(=O)c3sccc3n(CC(=O)Nc3cccc(C(F)(F)F)c3)c2=O)cc1OC	82%
CCOc1ccc(NC(=O)CSc2ncc(S(=O)(=O)c3ccc(F)c(C)c3)c(=O)[nH]2)cc1	58%
CSc1ncc(C(=O)Nc2ccccc2C(F)(F)F)c(-c2ccccc2)n1	117%
O=C(Cn1ncc2c3ccccc3n(Cc3ccccc3F)c2c1=O)N1CCCCC1	120%
CCOc1ccc(S(=O)(=O)N(CC(=O)Nc2ccc3c(c2)OCO3)c2ccc(C)cc2)cc1	50%
Cc1cc2oc(C(=O)Nc3ccc(S(N)(=O)=O)cc3)cc(=O)c2cc1C	70%
Cc1ccc(CNC(=O)c2c(Nc3ccccc3C)sc(C(=O)c3ccc(F)cc3)c2N)cc1	20% (active)
Cc1cccc2cc(CN(Cc3ccco3)C(=O)c3ccccc3)c(=O)[nH]c12	95%
COc1ccc(NC(=O)c2sc3nc[nH]c(=O)c3c2C)cc1	75%
CCCCN(Cc1cc2cc(C)ccc2[nH]c1=O)C(=O)c1cccc(Cl)c1	72%
COc1ccc(OC)c(Nc2nc3ccccc3nc2-n2nc(C)cc2C)c1	16% (active)
CCc1nnc2c3ccccc3nc(Nc3cc(C)cc(C)c3)n12	26% (active)
COc1ccc(-n2nc3cc(C)c(NC(=O)c4ccc(C)cc4C)cc3n2)cc1Cl	83%
Cc1cccc(-c2nc3nc(C)cc(NCc4ccccc4Cl)n3n2)c1	74%
CCc1nn2c(=O)cc(COc3ccc(/C=C(\C#N)C(=O)Nc4ccc(F)cc4)cc3OC)nc2s1	106%
CC(C)Oc1ccc(CNC(=O)c2cnc3sc(N4CCCCC4)nn3c2=O)cc1	124%

Structure (SMILES)	survival
CC1CCCN(S(=O)(=O)c2ccc(NC(=O)CSc3nc4ccccc4o3)cc2)C1 (stereo not given)	58%
COc1cc(NC(=O)CN2CCCN(S(=O)(=O)c3ccc(F)cc3)CC2)cc(OC)c1	74%
COc1ccc(-n2nc3c(N4CCC(C(=O)NCc5ccccc5C)CC4)nnc(C)c3c2C)cc1	90%
Nc1n[nH]c2nc(C(F)(F)F)cc(=O)n12	62%
CC(=O)Nc1ccc(Nc2ncnc3c2c(-c2ccccc2)cn3-c2ccc(C)c(Cl)c2)cc1	68%
COC(=O)c1sc(NC(=O)/C=C/c2ccc(OC)c(OC)c2)c(C(=O)OC)c1C	37% (active)
CC(=O)Nc1nonc1-c1nnc(SCc2ccccc2Cl)n1C	42% (active)
CCOc1cccc(C2Oc3nc(SC)nnc3-c3ccccc3N2C(C)=O)c1OC (stereo not given)	59%
CCOC(=O)c1cc2c(=O)n3ccccc3nc2n(CC2CCCO2)c1=NC(=O)c1cccc(C)c1 (stereo not given)	29% (active)
CCC12CN3CC(C)(CN(C1)C3c1ccc(O)cc1O)C2=O (stereo not given)	78%
CN(C)c1ccc(-c2nc3ccc(Cl)cn3c2Nc2ccc3c(c2)OCCO3)cc1	143%
O=C(COC(=O)c1ccccn1)Nc1ccccc1	101%
CC1(C)Oc2ccc3ccc(=O)oc3c2-c2cn[nH]c21	69%
Cc1cc(-n2c(C)nc3ccccc3c2=O)ccc1NC(=O)c1ccc(C)c([N+](=O)[O-])c1	37% (active)
CCc1ccccc1N1C(=O)N(Cc2ccc(C#N)cc2)c2ccccc2S1(=O)=O	120%
O=C(CSc1nnc(-c2cccs2)o1)Nc1cccc(C(F)(F)F)c1	47% (active)
COC(=O)CC1Oc2ccccc2-n2cc(-c3ccc(Cl)cc3)nc21 (stereo not given)	69%
CCOC(=O)c1ccc(NS(=O)(=O)c2ccc3c(c2)n(C)c(=O)n3C)cc1	96%
Cc1ccc2nc(-c3c[nH]c4ccccc34)c(Nc3ccccc3C)n2c1	96%
Cc1ccc(Cl)cc1NC(=O)C(C)n1nnc2sc(-c3ccccc3)cc2c1=O (stereo not given)	59%
Cc1ccc(NC(=O)c2cc3c(-c4ccccc4)nn(-c4ccccc4)c3s2)cc1	50%
